Results from PubChem BioAssay AID1159580 (chemical genetic matrix, 2015).
Among all 5,500 compounds or so, about 2,000 (36%) were called active. Inconclusive results (about 18%) are left out. Rule as the data show it: active = normalized growth mostly below about 0.91 (no sharp cut-off); inconclusive = no clear call, values can overlap the other calls; inactive = mostly above about 0.92. This is one part of the list.

Experiment: chemical genetic growth profiling, strain panel (AID 1159580);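 also: tested at 20 µM; growth read once vehicle control cultures reached saturation at 30 °C; 1 = growth at the plate median or of vehicle wells; lower values mean less growth of the strain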
Conditions: S. cerevisiae deletion strains, growth OD
[1] = locus YHR030C, strain SLT2, active compounds read low
[2] = locus YHR079C, strain IRE1, active compounds read low
[3] = locus YJL095W, strain BCK1, active compounds read low
[4] = locus YJR066W, strain TOR1, active compounds read low
[5] = locus YLR113W, strain HOG1, active compounds read low
[6] = locus YNL183C, strain NPR1, active compounds read low
[7] = locus YOR231W, strain MKK1, active compounds read low
[8] = locus YPL256C, strain CLN2, active compounds read low

Measured: normalized growth

CN1CCC(=C2c3ccccc3C=Cc3ccccc32)CC1
inactive: locus YAL013W, strain DEP1, active compounds read low 0.966 | locus YAL040C, strain CLN3, active compounds read low 0.99 | locus YCL061C, strain MRC1 (second series), active compounds read low 0.99 | locus YDR150W, strain NUM1, active compounds read low 1 | locus YDR363W, strain ESC2, active compounds read low 1 | locus YER002W, strain NOP16, active compounds read low 0.995 | locus YGR078C, strain PAC10, active compounds read low 1 | locus YGR229C, strain SMI1, active compounds read low 0.959 | [1] 0.965 | [2] 0.967 | [3] 0.968 | [4] 0.942 | [5] 0.942 | locus YMR307W, strain GAS1, active compounds read low 1.01 | locus YNL175C, strain NOP13, active compounds read low 0.986 | [6] 0.914 | locus YNL197C, strain WHI3, active compounds read low 1.01 | locus YNL224C, strain SQS1, active compounds read low 0.995 | locus YNL322C, strain KRE1, active compounds read low 0.993 | locus YOR083W, strain WHI5 (second series), active compounds read low 1.01 | [7] 0.965 | locus YPL055C, strain LGE1, active compounds read low 0.973 | [8] 0.932

CN1CCC(=C2c3ccccc3CCc3sccc32)CC1
active: locus YHR013C, strain ard1, active compounds read low 0.842
inactive: locus YAL021C, strain ccr4, active compounds read low 0.91 | locus YAL026C, strain drs2, active compounds read low 0.956 | locus YAL030W, strain snc1, active compounds read low 0.987 | locus YBL061C, strain skt5, active compounds read low 0.967 | locus YBR009C, strain hhf1, active compounds read low 0.986 | locus YBR023C, strain chs3, active compounds read low 0.969 | locus YBR171W, strain sec66, active compounds read low 0.961 | locus YBR231C, strain swc5, active compounds read low 0.965 | locus YBR279W, strain paf1, active compounds read low 0.959 | locus YCL011C, strain gbp2, active compounds read low 0.958 | locus YCL016C, strain dcc1, active compounds read low 0.948 | locus YCL069W, strain vba3, active compounds read low 0.977 | locus YCR088W, strain abp1, active compounds read low 0.979 | locus YDL005C, strain med2, active compounds read low 0.968 | locus YDL040C, strain nat1, active compounds read low 0.98 | locus YDR001C, strain nth1, active compounds read low 0.96 | locus YDR069C, strain doa4, active compounds read low 0.905 | locus YDR137W, strain rgp1, active compounds read low 1.08 | locus YDR159W, strain sac3, active compounds read low 0.952 | locus YDR195W, strain ref2 0.954 | locus YDR297W, strain sur2, active compounds read low 0.976 | locus YDR334W, strain swr1, active compounds read low 0.972 | locus YDR335W, strain msn5, active compounds read low 0.949 | locus YDR392W, strain spt3, active compounds read low 0.93 | locus YEL003W, strain gim4, active compounds read low 0.982 | locus YEL037C, strain rad23, active compounds read low 0.975 | locus YEL061C, strain CIN8 (second series), active compounds read low 0.967 | locus YER015W, strain faa2, active compounds read low 0.967 | locus YER016W, strain bim1, active compounds read low 0.995 | locus YER111C, strain swi4, active compounds read low 0.954 | locus YER155C, strain BEM2 (second series), active compounds read low 0.933 | locus YFR010W, strain ubp6, active compounds read low 0.961 | locus YGL167C, strain pmr1, active compounds read low 0.969 | locus YGL173C, strain kem1, active compounds read low 0.972 | locus YGL227W, strain vid30, active compounds read low 0.941 | locus YGL240W, strain doc1, active compounds read low 0.998 | locus YGL253W, strain hxk2, active compounds read low 0.977 | locus YHR027C, strain rpn1, active compounds read low 0.954 | [1] 0.943 | [2] 0.97 | locus YHR142W, strain chs7, active compounds read low 0.951 | locus YJL092W, strain hpr5, active compounds read low 0.975 | locus YJL095W, strain BCK1 (second series), active compounds read low 0.973 | [3] 1.02 | locus YJL115W, strain asf1, active compounds read low 0.922 | locus YJL129C, strain trk1, active compounds read low 0.967 | locus YJL154C, strain vps35, active compounds read low 0.968 | locus YJL164C, strain tpk1, active compounds read low 0.968 | locus YJL166W, strain qcr8, active compounds read low 0.98 | [4] 0.941 | locus YKL160W, strain elf1, active compounds read low 0.935 | locus YKR026C, strain gcn3, active compounds read low 0.966 | locus YKR091W, strain srl3, active compounds read low 0.964 | locus YLL001W, strain dnm1, active compounds read low 0.987 | locus YLL026W, active compounds read low 0.982 | locus YLL041C, strain sdh2, active compounds read low 0.961 | locus YLR027C, strain aat2, active compounds read low 0.95 | [5] 1.01 | locus YLR221C, strain rsa3, active compounds read low 0.997 | locus YLR258W, strain gsy2, active compounds read low 0.966 | locus YLR262C, strain YPT6 (second series), active compounds read low 1.01 | locus YLR320W, strain mms22, active compounds read low 0.98 | locus YLR342W, strain FKS1, active compounds read low 0.973 | locus YLR357W, strain rsc2, active compounds read low 0.946 | locus YLR370C, strain arc18, active compounds read low 0.96 | locus YLR384C, strain iki3, active compounds read low 0.967 | locus YML120C, strain ndi1, active compounds read low 0.97 | locus YMR058W, strain fet3, active compounds read low 0.955 | locus YMR125W, strain sto1, active compounds read low 0.933 | locus YMR129W, active compounds read low 0.979 | locus YMR205C, strain PFK2, active compounds read low 0.958 | locus YMR231W, strain pep5, active compounds read low 0.979 | locus YNL071W, strain lat1, active compounds read low 0.958 | [6] 0.97 | locus YNL209W, strain ssb2, active compounds read low 0.962 | locus YNL248C, strain rpa49, active compounds read low 0.955 | locus YNL322C, strain KRE1 (second series), active compounds read low 0.936 | locus YNR049C, strain mso1, active compounds read low 0.97 | locus YOR001W, strain rrp6, active compounds read low 0.948 | locus YOR070C, strain gyp1, active compounds read low 0.98 | locus YOR080W, strain dia2, active compounds read low 0.975 | locus YOR083W, strain WHI5, active compounds read low 0.913 | locus YOR106W, strain vam3, active compounds read low 0.889 | [7] 0.969 | locus YOR265W, strain rbl2, active compounds read low 0.969 | locus YOR270C, strain vph1, active compounds read low 0.872 | locus YOR290C, strain snf2, active compounds read low 0.916 | locus YPL051W, strain arl3, active compounds read low 0.956 | locus YPL078C, strain atp4, active compounds read low 0.957 | locus YPL106C, strain sse1, active compounds read low 0.942 | locus YPL240C, strain hsp82, active compounds read low 0.967 | [8] 0.963
